Screening data: PubChem BioAssay, The Scripps Research Institute Molecular Screening Center
TbREL1 inh: TbREL1 RNA ligase inhibitors, primary screen, biochemical, FRET fluorescence. TbREL1 RNA ligation. RNA-editing ligase 1, mitochondrial (Trypanosoma brucei brucei), P86926. actives 0.49% (n = 89,000). inhibition, % at 9.66 µM;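 active = inhibition above the mean inhibition across all screened compounds plus 3 SD, cut at about 11% in these data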;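 also: 0% = plate median of test wells and 100% = NSC42067 control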
Target sequence (P86926 whole entry, looked up): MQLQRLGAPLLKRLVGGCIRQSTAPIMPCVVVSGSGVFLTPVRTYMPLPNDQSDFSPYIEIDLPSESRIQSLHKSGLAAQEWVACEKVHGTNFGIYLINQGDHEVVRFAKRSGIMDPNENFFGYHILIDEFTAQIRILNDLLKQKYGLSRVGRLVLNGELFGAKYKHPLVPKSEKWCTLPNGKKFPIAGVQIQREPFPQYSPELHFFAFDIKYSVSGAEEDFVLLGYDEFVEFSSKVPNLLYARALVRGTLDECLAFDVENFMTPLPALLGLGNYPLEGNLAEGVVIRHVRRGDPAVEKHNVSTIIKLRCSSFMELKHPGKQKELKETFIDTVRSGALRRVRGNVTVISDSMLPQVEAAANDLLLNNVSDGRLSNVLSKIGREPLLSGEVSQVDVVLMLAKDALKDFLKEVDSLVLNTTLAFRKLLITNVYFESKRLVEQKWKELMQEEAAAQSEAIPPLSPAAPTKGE
TbREL1 conf: TbREL1 RNA ligase inhibitors, confirmation, biochemical, FRET fluorescence, triplicate; shares compounds with TbREL1 inh; inhibition, % at 9.66 µM; TbREL1 RNA ligation; actives 37% (n = 390); AID 1117282, 2014;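 active = mean inhibition across replicates above a set limit taken from the earlier primary screen, cut at about 11% in these data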;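 also: 0% = REL1 with substrate and DMSO and 100% = REL1 plus control inhibitor NSC42067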
* = called active by the depositor. This excerpt belongs to a sample that is enriched for hits.

SMILES	TbREL1 inh	others
Cc1nc2cc(C(=O)N3CCN(C(=O)C(C)(C)C)CC3)ccc2n1C1CCCC1	-3.5
Cc1ccc(S(=O)(=O)NC[C@@H]2C[C@H](c3ccccc3)ON2S(=O)(=O)c2ccc(C)cc2)cc1	1.8
CCCCC(=O)OCC(=O)Nc1ccc(OC(F)F)cc1	-1.2
N#CC1=C(N)n2c(s/c(=C\c3ccco3)c2=O)=C(C#N)C1c1ccco1 (stereo not drawn)	27.4*	TbREL1 conf=8.1
O=C(c1cccnc1)N1CCN(C(=O)c2ccco2)CC1	1.6
Cc1cc(NS(=O)(=O)c2ccc(NC(=O)CSc3nnc(-c4ccncc4)n3Cc3ccco3)cc2)nc(C)n1	34.8*	TbREL1 conf=0.0
CC(C)[C@H]1/C(=C/C2CC2)N2C(=O)C[C@H](c3ccccc3)N=C2N1C	-4.5
Cc1ccc(NC(=O)OC2CC3CC2[C@H]2CCCCN2C3)cc1 (stereo partly drawn)	0.2
Cc1c(Cl)cccc1NC(=S)N(CCN(C)C)C(C)c1ccccn1 (stereo not drawn)	5.7
COc1cccc2cc(C(=O)N3CCN(c4ccccc4F)CC3)c(=O)oc12	6.0
COc1ccc2[nH]c3c(c2c1)CCN[C@]31C(=O)N(C)c2ccccc21	-0.6
NS(=O)(=O)c1ccc(NC(=O)c2ccc(S(=O)(=O)N3CCOCC3)o2)cc1	-1.1
CCOC(=O)[C@]12CCCC=C1N(CCCOC)C(=O)[C@@H]2CC(=O)NCC1CCCCC1	0.6
COC(=O)C1=C(C)N(Cc2cccc(C(F)(F)F)c2)C(=NCc2ccc(OC)cc2)NC1c1ccc(F)cc1 (stereo not drawn)	12.0*	TbREL1 conf=13.7*
COc1ccc(-c2noc(C3CCCN(C(=O)Nc4ccc(Cl)cc4)C3)n2)cc1 (stereo not drawn)	5.7
Cc1cc(C)c(OCCCNCc2ccccc2)c(Br)c1	15.0*	TbREL1 conf=15.0*
CCC[C@H]1[C@@H](OC(=O)NCc2ccc(OC)c(OC)c2)CC[C@@]23CCCN2C(=O)CCC[C@@H]13	-0.6
O=C(O)CCc1ccc(-c2ccccc2)n1CC(=O)O	-2.5
COc1ccc(C2c3ccccc3NC3C2C(=O)N(Cc2ccc(OC)cc2OC)[C@H]3Cc2ccccc2)cc1 (stereo partly drawn)	9.3
COC(=O)N/N=C(\C)c1ccc(OC(F)F)cc1	3.6
COCCN(C(=O)/C=C/c1ccccc1)c1c(N)n(Cc2ccccc2)c(=O)[nH]c1=O	1.9
C[C@H](NC(N)=O)C(=O)OCC(=O)Nc1ccc(OC(F)F)cc1	11.6*	TbREL1 conf=-1.1
Cc1nc(=O)c(-c2ccccc2)c(C)n1-c1ccc(C(=O)O)cc1	-1.8
COc1ccc(C(=O)CSc2nnc(-c3cccnc3)n2-c2ccc(C)cc2)cc1	-5.6
COc1ccccc1N(Cc1ccccc1)S(=O)(=O)c1cccc(C(=O)Nc2cc(C)ccn2)c1	1.6
SMILES	TbREL1 inh	others
CC(=O)NC(c1cccs1)c1cc(F)c2cccnc2c1O (stereo not drawn)	-0.1
O=C1CCCCC1Nc1ccc([N+](=O)[O-])cc1 (stereo not drawn)	18.3*	TbREL1 conf=1.9
Cc1occc1-c1nnc(SCC(=O)Nc2ccc3ncccc3c2)n1-c1ccccc1	-0.4
CN1CCN(C2CCN(Cc3ccc(O)c4ncccc34)CC2)CC1	16.6*	TbREL1 conf=8.0
CCCCCCCCN1C(=O)[C@@H](CC(=O)NCCCOCCCC)C[C@@]2(C(=O)OC)C1=C[C@H](C(C)C)O[C@@H]2C1CC1	-1.4
CCCCOCCCNC(=O)C[C@H]1C[C@@]2(C(=O)OC)C(=C[C@H](COCc3ccccc3)O[C@@H]2C)N(Cc2ccc(Cl)cc2Cl)C1=O	3.1
O=C(NCc1cc(C(F)(F)F)ccc1Cl)c1cccc2c1C(=O)c1ccc(N3CCOCC3)cc1S2(=O)=O	-0.3
C[C@@H]1[C@@H](O)C[C@@]2(C[C@H](O)c3cc(Cl)ccc3O2)O[C@H]1c1ccccc1Cl	4.1
Cc1cc(C)nc(NC(=S)N2CCN(c3ncc(C(F)(F)F)cc3Cl)CC2)c1	-1.1
O=C(CSc1nnc(-c2cccnc2)n1-c1ccc(Cl)cc1)c1ccc2ccccc2c1	-3.0
O=C(C1CCC1)N1CCc2cc(S(=O)(=O)N3CCN(c4ccccc4F)CC3)ccc21	-2.1
Cn1c(N)c(NC(=S)NC2CCCCC2)c(=O)n(C)c1=O	-1.6
CCCC[C@H]1C2CC(OC(=O)Nc3cccc(C#N)c3)C(C2)[C@H]2CCCCN21 (stereo partly drawn)	1.7
Cn1c(COc2ccccc2)nnc1SCC(=O)Nc1ccccc1-c1ccccc1	-1.4
Nc1ccc2cc3ccc(N)cc3nc2c1	30.6*	TbREL1 conf=-37.9
O=C(NCCN1CCC(Cc2ccccc2)CC1)C1CCCN(S(=O)(=O)c2ccccc2[N+](=O)[O-])C1 (stereo not drawn)	2.6
O=C(N/N=C/c1cccc(OC(=O)c2cccc(Br)c2)c1)c1cccnc1	1.3
CCCC/C=C1/[C@H](c2ccccc2)N(C)C2=N[C@H](c3ccccc3)CC(=O)N21	-2.2
CCOC(=O)c1cccc(NC(=O)CN(C)S(=O)(=O)c2cc3ccccc3s2)c1	0.1
CC1=C(C(=O)N(C)C)CC(CC(=O)NCCCN(C)C)C(=O)N1Cc1ccc(F)cc1 (stereo not drawn)	3.8
CN1CCc2nc(SCC(=O)Nc3ccc(OC(F)(F)F)cc3)c(C#N)c(-c3cccs3)c2C1	12.5*	TbREL1 conf=3.8
COCCN(C(=O)/C=C/c1ccccc1)c1nnc(-c2cccnc2)s1	12.0*	TbREL1 conf=-2.6
O=C(c1ccc([N+](=O)[O-])cc1)N1CCN(C(=O)c2cccnc2)CC1	-1.6
Oc1ccc(CNc2ccccc2F)c2cccnc12	1.2
Cc1[nH]c2ccccc2c1C(=O)COC(=O)Cn1c(C)nc2ccccc21	1.1
SMILES	TbREL1 inh	others
COC(=O)C1CN(CCO)CCS(=O)(=O)N1Cc1cn(Cc2ccc(C)cc2)nn1 (stereo not drawn)	0.8
CCC(=O)NC1=C(NC(C)c2ccccc2)C(=O)c2ccccc2C1=O (stereo not drawn)	0.1
C[C@@H](O[Si](c1ccccc1)(c1ccccc1)C(C)(C)C)[C@@H]1NC(=O)[C@@H]2C[C@]3(Br)c4ccccc4N(S(=O)(=O)c4ccccc4)[C@@H]3N2C1=O	0.5
Cc1cccc(C(=O)Nc2nc3ncccn3c2-c2ccc(C(F)(F)F)cc2)c1	3.5
Cc1ccc(O)c(NC(=O)c2cccc(S(=O)(=O)N3CCCCC3)c2)c1	-4.2
Cc1ccc(NC(=O)[C@H]2CC(=O)O[C@@H]2c2ccccc2)cc1C	2.0
Oc1c(Cl)cc(CN2CCOCC2)c2cccnc12	2.2
Cn1cccc1CC(=O)NN=Cc1cccc(F)c1	0.7
Nc1ccc2nc(-c3ccc(N)c(Cl)c3)[nH]c2c1	13.2*	TbREL1 conf=6.3
S=C(Nc1cc(Cl)cc(Cl)c1)NC(c1ccccc1)c1ccccc1	6.2
CC1CCC2(CC1)CCC2NCc1ccc(Cl)cc1 (stereo not drawn)	-3.3
COC(=O)C1=C(C)N(Cc2ccc(C(F)(F)F)cc2)C(=NCc2ccc(OC)cc2)NC1c1ccccc1C(F)(F)F (stereo not drawn)	17.2*	TbREL1 conf=14.2*
O=C(O)c1cccc(-n2nc(-c3ccc(Cl)c([N+](=O)[O-])c3)c3ccccc3c2=O)c1	3.5
CSc1ccccc1NC(=O)CN(C)Cc1ccc(Br)cc1	-0.3
Cc1ccc(C(C(=O)NC2CCCCC2)N(C(=O)Cc2c[nH]c3ccccc23)c2ccccc2C)o1 (stereo not drawn)	-0.5
O=c1c2cc3cc(Cl)ccc3nc2ncn1Cc1ccc(Oc2ccccc2)cc1	6.4
COc1ccc(-c2nn3cnnc3s2)cc1OC	11.4*	TbREL1 conf=4.2
COC(=O)[C@]12C[C@H](CC(=O)NCCC(C)C)C(=O)N(Cc3ccc(Cl)cc3Cl)C1=C[C@H](C1CCCC1)O[C@@H]2C	-2.6
CC(C)(C)OC(=O)NCc1cc2c(cc1/C=C/S(=O)(=O)NC1CCCC1)OCO2	5.3
